# Measurements taken from PubChem BioAssay.
# Active and inactive are the calls of the source.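 Rule for the calls, unless noted: active = inhibition above 20% together with a positive visual image hit; inconclusive = visual image hit but inhibition not above 20%; inactive = no visual image hit.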
# Experiments:
# [1] = inhibitors of TNFa-induced NFkB p65 translocation, primary screen, imaging, HUVEC, MLSMR starter and 10KST1 sets (AID 438); conditions: HUVEC TNFa-induced p65 nuclear translocation; cell count: measured here: nuclei count (cytotoxicity indicator), at 2.08 µM; inhibition: at 2 µM, stronger effect = higher value, 0% TNFa-plus-vehicle, 100% no-TNFa wells;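 note: compound added about 3h40 before a 20 min TNFalpha stimulation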;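 for inhibition: signal is the nuclear over cytoplasmic p65 intensity ratio per well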
# [2] = inhibitors of mutant huntingtin aggregation, primary screen, imaging, exon1htt(103Q)mCFP cells, high-content imaging (AID 483;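 active = visual image review flags a hit and inhibition of aggregation exceeds 20%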;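 note: compound exposure lasted 3 days before fixation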;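 for nuclei count: percent of the per-plate median nuclei count of sample wells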); conditions: exon1htt(103Q)mCFP cell line, aggregate imaging, at 2 µM; inhibition of aggregation: stronger effect = higher value; nuclei count: measured here: cell count, toxicity
# [3] = inhibitors of E-selectin induction by TNFa, primary screen, imaging, HUVEC, immunofluorescence, MLSMR starter and 10KST1 sets (AID 487;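 active = visually confirmed hit in the image check and inhibition above 20%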;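 for inhibition: signal is fraction of cell area covered by stained E-selectin grains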;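 for nuclei count: 100% = median nuclei count of all wells on the same plate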); conditions: HUVEC TNFalpha-induced E-selectin immunofluorescence imaging, at 2 µM; inhibition: stronger effect = higher value; nuclei count: measured here: cell number, toxicity
# [4] = molecular target: Voltage-gated potassium channel subunit beta-2 (Rattus norvegicus) (UniProt P62483); assay: KvBeta enzyme negative modulators, primary screen, biochemical, NADPH fluorescence (AID 622;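 active = fluorescence slope higher than the sample average by over 3 SD, cut at about -0.22 in these data, passing the limit was not always enough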;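 note: slope of raw intensity against log time taken from 70 to 1610 s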); conditions: recombinant KvBeta, 4-cyanobenzaldehyde reduction, at 10 µM, stronger effect = higher value
# [5] = molecular target: Voltage-gated potassium channel subunit beta-2 (Rattus norvegicus) (UniProt P62483); assay: KvBeta positive modulators, primary screen, biochemical, NADPH fluorescence (AID 623;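 active = NADPH fluorescence slope more negative than the mean of all samples by about 3 SD, 99.7% confidence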;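 note: fluorescence intensity change per second fitted from 20 to 320 s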); conditions: Recombinant KvBeta, NADPH fluorescence decrease slope, 10 min; at 10 µM; stronger effect = lower value
# [6] = molecular target: Alpha-2C adrenergic receptor (Homo sapiens) (UniProt P18825); assay: modulators of alpha2C/GIRK thallium flux, primary screen, cell-based, HEK293 alpha2C/GIRK1/2 (AID 624;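 active = fluorescence slope after compound addition differing from the mean of all screened samples at 99.7% confidence, in either direction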;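 note: slope of fluorescence ratio to pre-addition baseline per second over 15 to 24 s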); conditions: thallium flux BTC fluorescence, at 10 µM, actives lie on both sides
# [7] = inhibitors of Sendai virus-induced IRF3 signaling, primary screen, TLR/RLR signaling modifier project, cell-based, Sendai virus stimulus, luciferase, 10K MLSCN set (AID 602276;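 active = inhibition at or above 50% at 10 µM; inactive = inhibition below 50%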;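 note: firefly luciferase from ISG56 promoter only with Renilla not read in this screen; 0% = Sendai virus plus DMSO and 100% = medium plus DMSO without virus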); conditions: HEK293 RL24 IRF3 luciferase reporter, at 10 µM, stronger effect = higher value
# [8] = inhibitors of poly I:C-induced TLR3 signaling, primary screen, cell-based, poly I:C stimulus, luciferase, 10K MLSCN set (AID 602277;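 active = inhibition of the reporter signal at or above 50%; inactive = inhibition below 50%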); conditions: HEK293-TLR3 RL24 IRF3 luciferase reporter, at 10 µM, stronger effect = higher value
# Alpha-2C adrenergic receptor (Homo sapiens), sequence (P18825 whole entry, looked up): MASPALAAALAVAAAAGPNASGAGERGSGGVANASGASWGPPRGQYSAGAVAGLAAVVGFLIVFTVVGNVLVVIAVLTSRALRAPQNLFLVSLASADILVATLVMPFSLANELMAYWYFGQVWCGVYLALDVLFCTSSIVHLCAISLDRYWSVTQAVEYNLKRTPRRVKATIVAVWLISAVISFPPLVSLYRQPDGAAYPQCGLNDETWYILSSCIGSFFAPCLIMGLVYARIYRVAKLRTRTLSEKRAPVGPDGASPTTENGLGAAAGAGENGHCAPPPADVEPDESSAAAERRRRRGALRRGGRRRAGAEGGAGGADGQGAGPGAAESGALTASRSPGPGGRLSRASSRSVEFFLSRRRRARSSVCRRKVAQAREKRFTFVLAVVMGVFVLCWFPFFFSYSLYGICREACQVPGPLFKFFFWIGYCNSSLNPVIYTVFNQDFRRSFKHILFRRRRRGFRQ
# Voltage-gated potassium channel subunit beta-2 (Rattus norvegicus), sequence (P62483 whole entry, looked up): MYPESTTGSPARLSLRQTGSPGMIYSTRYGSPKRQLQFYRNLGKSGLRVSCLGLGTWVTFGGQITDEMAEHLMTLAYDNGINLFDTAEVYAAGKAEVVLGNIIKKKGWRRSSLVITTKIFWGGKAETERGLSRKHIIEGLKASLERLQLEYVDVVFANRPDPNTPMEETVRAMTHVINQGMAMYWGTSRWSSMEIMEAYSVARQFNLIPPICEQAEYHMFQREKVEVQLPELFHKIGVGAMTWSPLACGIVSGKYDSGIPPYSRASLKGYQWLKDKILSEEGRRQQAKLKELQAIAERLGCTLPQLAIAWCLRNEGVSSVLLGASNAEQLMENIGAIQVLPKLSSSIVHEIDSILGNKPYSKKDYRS
Structure (SMILES),cell count [1],inhibition [1],inhibition of aggregation [2],nuclei count [2] [%],inhibition [3],nuclei count [3] [%],fluorescence slope [4],NADPH fluorescence slope [5],slope [6],inhibition [7],inhibition [8]
Cc1ccc(C)c(-n2c(CNC(=O)c3ccco3)nnc2SCC(=O)Nc2nnc(C)s2)c1,656,-6.4% (inactive),20.8% (inactive),99.5,3.7% (inactive),120,-0.528 (inactive),-3e-05 (inactive),0.0063 (inactive),14.2% (inactive),36.2% (inactive)
COc1ccc(-c2nnc(-c3ccc(N)cc3)o2)cc1,332,5.5% (inactive),9.6% (inactive),111,-145% (inactive),124,-0.0553 (active),-2.2e-05 (inactive),0.00409 (inactive),-34.1% (inactive),-82.2% (inactive)
COc1ccc(C2C(C#N)=C(N)OC3=C2C(=O)CC(C)C3)c(OC)c1OC (stereo not drawn),349,15.6% (inactive),5.8% (inactive),123,11.3% (inactive),102,-0.479 (inactive),2e-05 (inactive),0.00381 (inactive),-3.81% (inactive),19.1% (inactive)
Cc1cc(NC(=O)c2cnn3c(C(F)F)cc(C4CC4)nc23)no1,747,-3.3% (inactive),23% (inactive),100,27.3% (inactive),98.5,-0.486 (inactive),-3.5e-05 (inactive),0.00638 (inactive),9.48% (inactive),19.3% (inactive)
Cc1cc(NC(=O)CCC(=O)N(CC(=O)NC2CCCC2)Cc2ccc(F)cc2)no1,402,0.8% (inactive),-35.1% (inactive),103,-48.3% (inactive),122,-0.421 (inactive),-3.6e-05 (inactive),0.00498 (inactive),14.9% (inactive),13.1% (inactive)
CCOCCCn1c(=S)[nH]c2cc3c(cc2c1=O)OCO3,453,3% (inactive),-8.1% (inactive),92,-12.7% (inactive),103,-0.489 (inactive),-5.9e-05 (inactive),0.00895 (inactive),-16.3% (inactive),-2.74% (inactive)
CC(C)NC(=O)CSc1nc2ccccc2n1-c1ccccc1,379,2.5% (inactive),-2.9% (inactive),84.5,-80.1% (inactive),125,-0.59 (inactive),9.8e-06 (inactive),0.00781 (inactive),-22.3% (inactive),-5.89% (inactive)
Cc1ccc2c(Cl)cc(Cl)c(OCc3c(C)noc3C)c2n1,731,-1.2% (inactive),-13.6% (inactive),97.3,-164% (inactive),142,-0.604 (inactive),2.6e-05 (inactive),0.00543 (inactive),-17% (inactive),-0.677% (inactive)
COc1ccc(-c2noc(COc3ccc(C)c(C)c3)n2)cc1OC,334,2.7% (inactive),8.8% (inactive),97.9,21.9% (inactive),108,-0.316 (inactive),-6.4e-05 (inactive),0.00562 (inactive),-1.39% (inactive),98.1% (active)
CN1CCN(C(=O)NC2CCCN2S(=O)(=O)c2ccc(Cl)cc2)CC1 (stereo not drawn),528,-20.6% (inactive),11.5% (inactive),106,31.3% (inactive),105,-0.493 (inactive),-5.8e-05 (inactive),0.00636 (inactive),0.971% (inactive),21.8% (inactive)
O=C(C1CCCCC1)N1CCC(c2nc3c(nnn3Cc3c(F)cccc3Cl)c(=O)[nH]2)CC1,413,-4.6% (inactive),-15.9% (inactive),116,-110% (inactive),249,-0.454 (inactive),-0.000123 (inactive),0.00666 (inactive),6.04% (inactive),27% (inactive)
Cc1ccc(-c2cn3nc(C)c(C)nc3n2)cc1,778,-23.3% (inactive),-5.7% (inactive),119,-35.5% (inactive),121,-0.007 (active),-3.4e-06 (inactive),0.00494 (inactive),20% (inactive),1.39% (inactive)
CC1(C)CC(=O)C(C=Nc2ccc3c(c2)OCO3)=C(O)C1,329,1% (inactive),12.6% (inactive),104,-252% (inactive),86.4,-0.435 (inactive),-6.8e-05 (inactive),0.00387 (inactive),-6.77% (inactive),-5.98% (inactive)
CC(C)CCNC(=O)NC(=O)COc1ccccc1C#N,381,-23.5% (inactive),15.6% (inactive),102,-71.3% (inactive),111,-0.586 (inactive),-8.5e-06 (inactive),0.00627 (inactive),-47.7% (inactive),-112% (inactive)
CCC(CC)C(=O)NCCc1cc2ccc(C)cc2[nH]c1=O,643,0.5% (inactive),3% (inactive),117,-15.4% (inactive),111,-0.556 (inactive),-3.5e-05 (inactive),0.00557 (inactive),14.3% (inactive),26.1% (inactive)
COc1ccc(C(=O)N2CCN(c3nc4cc(C)ccc4cc3C#N)CC2)c(OC)c1,383,7.6% (inactive),-9.9% (inactive),102,-49.6% (inactive),115,-0.595 (inactive),-2.2e-05 (inactive),0.00559 (inactive),14.5% (inactive),22% (inactive)
COc1ccc(NC(=O)Nc2ccc(C)cc2OC(F)F)cc1OC,335,-6.5% (inactive),6.2% (inactive),91.2,-38.2% (inactive),94.2,-0.422 (inactive),-5.1e-05 (inactive),0.00406 (inactive),1.59% (inactive),-6.11% (inactive)
CCOC(=O)C(NC(=O)c1ccccc1)(Nc1cc(C)on1)C(F)(F)F (stereo not drawn),379,2.6% (inactive),-4.6% (inactive),101,0.6% (inactive),88.4,-0.494 (inactive),-1.9e-05 (inactive),0.00554 (inactive),14.5% (inactive),24.7% (inactive)
CC(C)C(=O)Nc1ccc(C(=O)NCc2cccnc2)cc1,393,9.4% (inactive),10% (inactive),102,-115% (inactive),109,-0.598 (inactive),1.1e-05 (inactive),0.00588 (inactive),-10.7% (inactive),-31.6% (inactive)
CCOC(=O)C(C(=O)OCC)C(C)C#CCN1CCCCC1 (stereo not drawn),325,-1.3% (inactive),-11.4% (inactive),99.7,-79.7% (inactive),113,-0.322 (inactive),-5.7e-05 (inactive),0.00551 (inactive),16.5% (inactive),26.6% (inactive)
O=C(Nc1nc(-c2ccccn2)cs1)C1CC1,673,-3.3% (inactive),2.7% (inactive),94.5,-21% (inactive),115,-0.482 (inactive),-7.5e-05 (inactive),0.00645 (inactive),-68.6% (inactive),-114% (inactive)
CNC(=O)C1C2C=CC3(O2)C1C(=O)N(C1CC1)C3C(=O)NCc1ccc(OC)cc1 (stereo not drawn),199,11.8% (inactive),-5.5% (inactive),102,41.6% (inactive),98.4,-0.533 (inactive),-3.2e-05 (inactive),0.00639 (inactive),14.1% (inactive),20.2% (inactive)
CCCCCc1c(O)nc(SCC(=O)NCC2CCCO2)[nH]c1=O (stereo not drawn),579,7.7% (inactive),-2.5% (inactive),108,-51.3% (inactive),111,-0.417 (inactive),3.1e-05 (inactive),0.00681 (inactive),3.21% (inactive),1.9% (inactive)
COc1ccc(CCN2CC(O)=C(c3nc4ccccc4c(=O)[nH]3)C2=N)cc1OC,642,-0.8% (inactive),-7.4% (inactive),83.2,-35.6% (inactive),98.6,-0.489 (inactive),-1e-06 (inactive),0.00682 (inactive),2.39% (inactive),7.15% (inactive)
COc1ccccc1NC(=O)N1CCN(c2ccccc2F)CC1,209,2.5% (inactive),-10.6% (inactive),99.1,-100% (inactive),102,-0.388 (inactive),-3.6e-05 (inactive),0.00564 (inactive),11.9% (inactive),-4.11% (inactive)
CCOC(=O)c1sc(Nc2nc3c(OC)cccc3s2)nc1C,435,2.2% (inactive),-20.1% (inactive),106,-20.5% (inactive),101,-0.351 (inactive),2.5e-05 (inactive),0.00775 (inactive),-1.57% (inactive),-60.9% (inactive)
Cc1cc(C)cc(OCC(=O)NC2=NCCS2)c1,311,-11.8% (inactive),2.3% (inactive),165,-76% (inactive),115,-0.573 (inactive),1.2e-05 (inactive),0.00659 (inactive),-3.94% (inactive),-24% (inactive)
CCOC(=O)C1=C(C)Nc2nnnn2C1c1ccc(OC)c(Br)c1 (stereo not drawn),635,5.8% (inactive),-8.3% (inactive),94.6,2.7% (inactive),111,-0.574 (inactive),-1.5e-05 (inactive),0.00761 (inactive),-20% (inactive),-12.8% (inactive)
